# Bioassay records: PubChem BioAssay, National Center for Advancing Translational Sciences (NCATS)
# This is a sample that favours compounds with a hit; in the whole collection about 2.1% have one here.
# FUS suppressor: FUS proteinopathy suppression in yeast; S. cerevisiae FUS-expressing, growth rescue, OD600, 24 h; Potency, µM (doses to about 76.6 µM), hits mostly activators; 390,000 tested, 0.24% active;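 note: plate controls were DMSO vehicle for no effect and reference control for full effect; nearly all actives have a fitted effect of over 55% in size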
#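 Quantitative HTS measuring growth restoration of FUS-toxic yeast. Galactose-induced cells (OD 0.005) were exposed 24hr at 30C to compounds at several concentrations, then absorbance at 600 nm was recorded.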
# aSyn rescue: rescues yeast growth from alpha-synuclein toxicity; Potency, µM (top dose mostly 46.1 µM), for inactives: at the top dose growth rescue (activation), usual class: activators; Yeast expressing alpha-synuclein, growth rescue, BacTiter-Glo, 24 h; AID 652106; 370,000 tested, 0.14% active; note: % of control where 0% means no effect; nearly all actives have a fitted effect of over 65% in size
#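 Rescue of yeast growth: cells expressing toxic alpha-synuclein, induced in galactose at OD600 0.02, incubated with compound 24 h at 30 C. ATP luminescence quantified growth; inhibitors of toxicity appear as activators.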
# Abeta yeast res: compounds reversing amyloid beta toxicity in yeast. yeast expressing A-beta42, growth rescue, OD600, 48 h; response scale: 0% DMSO, 100% iron-clioquinol control. Potency, µM (series often up to 46.1 µM), most hits filed as activators. 410,000 tested, 0.063% active; note: nearly all actives have a fitted effect of over 55% in size
#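 Growth rescue measured by 600 nm absorbance after 48 h yeast culture at 30 C with compound. Values normalized between DMSO and an equimolar ferric chloride plus clioquinol control.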
# TDP-43 yeast inh: rescues yeast growth from TDP-43 toxicity | 410,000 tested, 1.8% active | AID 652104 | TDP-43 expressing yeast growth rescue, BacTiter-Glo, 24 h | Potency, µM (highest dose often 46.1 µM), for inactives: at the top dose growth rescue (activation), hits mostly activators; note: % of control where 0% means no effect; nearly all actives have a fitted effect of over 50% in size
#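 Galactose-induced TDP-43 yeast, OD600=0.02, compound pinned; 24 hr, 30 deg C; BacTiter-Glo luminescence for growth. Inhibitors of TDP-43 toxicity read as activators.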
# Active calls of the source: *; i = inactive; u = inconclusive; x = no result shown; ! = a repeat was not active; [ ] = dose if it differs, or a comment. Calls come from the whole dose curve; as a rule, active = well fitted curve in the direction sought with a large enough effect; inconclusive = small, poorly fitted or top-dose-only effect, or another doubt; inactive = no such curve, though single readings can be large; an effect the other way counts as inactive or inconclusive. Potency is the fitted concentration of half-maximal effect.
SMILES,FUS suppressor,aSyn rescue,Abeta yeast res,TDP-43 yeast inh
O=C(Nc1ccc(Cl)cc1Cl)NC1CCCC1,i,0.3%,i,-4.1%[0.397 µM]
O=C1C=C(c2cc3ccccc3s2)C[C@@H](c2ccc(F)cc2)C1,i,0.5%,i,17.8µM*
Brc1ccc(Oc2nsnc2N2CCOCC2)cc1,i,-5.9%,i,11.2µM*
Cn1c(=O)c2c(nc(CN3CCc4ccccc4C3)n2Cc2cccc(Cl)c2)n(C)c1=O,u,19.3%,i,20µM*
CC1(C(=O)Nc2ccc3c(c2)OCCO3)CCN1C(=O)C1(c2ccc(Cl)cc2)CC1 (stereo unspecified),i,6.1%,i,35.5µM*
Cc1ccc(Cl)cc1N1CCN(Cc2nc3c(c(=O)[nH]c(=O)n3C)n2Cc2ccccc2F)CC1,i,-1.4%,i,11.2µM*
Fc1ccccc1Cn1cc(C(=S)N2CCOCC2)c2ccccc21,i,20µM*,u,u
COc1ccc(-c2ccc(C(=O)NCc3ccncc3)c3occc23)c(C)c1,i,16.2%,i,15.2%
Cc1noc(C)c1COc1cccc(C(=O)Nc2ccc(C#N)cc2)c1,i,-2.3%,i,14.1µM*
CN(CC(=O)Nc1ccccc1Cl)C(=O)COC(=O)c1nc(Cl)c(Cl)c(Cl)c1Cl,i,0.2%,i,u
C=C(C)COc1ccc(-c2ncncc2-c2ccc(Br)cc2)c(O)c1,i,-10.5%,i,8.1%
Cc1ccc(Nc2nc(-c3sc(N)nc3C)cs2)cc1,u,-19.5%,i,15.6%
CC(=O)c1sc2nc(-c3cccs3)ccc2c1N,i,8.4%,i,10µM*
COc1ccc(Cl)cc1Cn1c(C)c(C(=O)N(C)Cc2ccc(F)cc2)sc1=O,i,8.5%,i,22.4µM*
O=C(OCc1ccccc1Cl)c1cc([N+](=O)[O-])ccc1N1CCOCC1,i,19.1%,i,20µM*
CC(C)N(C(=O)[C@H]1CC(CC(=O)NCC23CC4CC(CC(C4)C2)C3)C(=O)N2CCc3c([nH]c4ccccc34)[C@]12C)C(C)C (stereo partly specified),i,u,i,22.4µM*
O=C(COCc1cc(-c2ccc3c(c2)OCO3)on1)NCc1ccccc1Cl,i,x,i,28.2µM*
O=C(NC(=S)Nc1ccc(N2CCCCC2)c(Cl)c1)c1cccs1,x,-17.6%,i,35.5µM*
N=c1ccn(Cc2ccc([N+](=O)[O-])cc2)cc1,i,-4.2%,i,-8.3%
Cc1ccc(Cn2ccnc2SCC(=O)NCc2ccccc2Cl)cc1,i,x,i,11.2µM*
COc1ccc(-c2csc(Nc3ccccn3)n2)cc1OC,i,-2.7%,i,12.6µM*
CC1CCCCC1NC(=S)NC(=O)c1cccs1 (stereo unspecified),i,-4.6%,10µM*,26.9%
Cc1noc(C)c1NC(=O)N(C)C[C@@H]1Oc2c(NC(=O)NC(C)C)cccc2C(=O)N([C@@H](C)CO)C[C@@H]1C,i,-5.6%,i,12.9%
CCOc1ccc(-c2nnc(SCC(=O)Nc3cc(F)ccc3F)o2)cc1,i,x,i,6.4%
O=C(O)CC1(CC(=O)Nc2ccc3sccc3c2)CCCCC1,i,-15.0%,i,7.94µM*
SMILES,FUS suppressor,aSyn rescue,Abeta yeast res,TDP-43 yeast inh
CCOC(=O)/C(=N/Nc1ccccc1)N1CCCc2ccccc21,x,0.4%,i,-2.3%
COc1ccc([C@H]2CC(=O)C=C(c3cccc(C(F)(F)F)c3)C2)cc1,i,-5.2%,i,u
CC(C)C(=O)N(c1ccc2oc(=O)sc2c1)S(=O)(=O)c1cccs1,i,6.2%,i,8.0%
COc1cccc(-c2csc(N3CCN(C(=O)Nc4ccc(F)cc4)CC3)n2)c1,12.6µM*,-3.8%,i,17.8µM*
Cc1ccc(C)c(-c2ccc(=O)n(Cc3ccc(F)cc3Cl)n2)c1,u,u,i,22.4µM*!
Cc1nnc(N2C(=O)C(O)=C(C(=O)c3ccco3)C2c2ccc(C(C)C)cc2)s1 (stereo unspecified),7.08µM*,-1.1%,i,8.6%
COc1ccc(C=C(C(=O)c2ccccc2)C(=O)c2ccccc2)cc1,i,6.3%,i,14.1µM*
COc1cccc(-c2cc(NC=O)c3ncc(-c4ccc(OC)c(OC)c4)n3c2)c1,u,-8.4%,i,u
O=S(=O)(Nc1cccc2c1CCCC2)c1cccc(C(F)(F)F)c1,i,u,u,25.1µM*
N/C(=N\OC(=O)c1ccc(Cl)c(Cl)c1)c1ccccn1,i,-4.5%,i,11.4%
O=C1/C(=C/c2cccc(Br)c2)SC(=S)N1CCC(=O)N(CCO)c1ccccc1,i,2.2%,i,3.5%
N#Cc1c(-c2ccncc2)cc(-c2ccc(F)cc2)nc1N,i,1.2%,5.62µM*,6.3%
Cc1ccc(Nc2nnc(SCC(=O)Nc3cc(C(=O)O)ccc3C)s2)c(C)c1,i,-0.6%,i,5.9%
CSc1ccc(Cn2c(C)c(C(=O)NCc3ccc4c(c3)OCO4)sc2=O)cc1,i,-7.1%,u,20µM*
O=S(=O)(NCc1ccco1)c1cnc(Cl)c(Br)c1,x,u,i,14.1µM*
Cc1cccc(-c2cnc(C(O)c3ccc(-c4ccccc4)cc3)[nH]2)c1 (stereo unspecified),i,-19.2%,u,28.7%
Cc1nc(-c2ccc(F)cc2)sc1CCNC(=O)c1ccc(C(C)(C)C)cc1,i,x,i,-2.6%
CCCC(=O)c1cc(F)c(N2CCN(C(=O)OCC)CC2)cc1C,i,-1.3%,i,15.8µM*
CS(=O)(=O)N(CC(=O)NCC1CCCO1)c1ccc(Cl)c(Cl)c1 (stereo unspecified),i,6.5%,i,-3.1%
Cc1nn(-c2ccccc2)c2c1N(CCCC(=O)NCc1ccc(OC(C)C)cc1)C(=O)CS2,i,x,i,28.2µM*
COc1ccc([C@H]2CC(=O)C=C(c3ccc4c(c3)OCO4)C2)cc1OC,i,-0.7%,i,15.6%
CC(=O)NC(c1ccc(N(C)C)cc1)c1cc(Cl)c2cccnc2c1O (stereo unspecified),i,15.0%,i,28.2µM*
Cc1cccc(OCCNc2ccc([N+](=O)[O-])cn2)c1,i,2.0%,i,12.6µM*
COc1cc(-c2cc(OC)c3c(C)oc(C)c3c(=O)c2)ccc1OC(=O)c1ccccc1F,i,x,i,u
CCCCCc1ccc(C2=NNC(=O)CC2)cc1,i,14.3%,i,12.6µM*
SMILES,FUS suppressor,aSyn rescue,Abeta yeast res,TDP-43 yeast inh
NC(=S)N=Nc1c(O)n(Cc2ccccc2)c2ccccc12,i,-6.7%,i,-15.7%
COc1ccc(N2CCN(C(c3cc4cc(C)ccc4[nH]c3=O)c3nnnn3Cc3ccccc3)CC2)cc1 (stereo unspecified),8.91µM*,-5.4%,i,-7.7%
O=C(c1cccnc1)N1C2CCC1CC(O)(c1ccc(F)cc1)C2 (stereo unspecified),i,-8.6%,i,-14.6%
Cc1ccc(OCC(=O)OCc2cc(=O)n3nc(-c4cccs4)sc3n2)cc1,i,x,i,-5.3%
COc1ccc(C2=CC(=O)C[C@H](c3ccc(Cl)cc3)C2)cc1,i,1.7%,i,u
C[C@H](NC(=O)c1nc[nH]c1C(=O)NC[C@@H](C)O)c1ccccc1,i,-13.1%,i,17.2%
C[C@H](NC(=O)c1ccccc1)C(=O)Nc1nc(-c2ccccn2)cs1,i,5.6%,i,20.1%
O=C(O)COc1ccc(C(=O)Cc2ccc3c(c2)OCCCO3)c(O)c1,i,0.9%,i,-12.1%
